Several values for one entry are separate records, joined by “and”; a condition that tells them apart may be missing. Equal values may be shown once. Where a name gives a salt, the structure may show the parent alone. About 620 (11%) of roughly 5,800 compounds showed activity. Only a selection was taken, and actives are over-represented in it overall. Unmarked numbers belong to inactive results.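 Rule for the calls: active = score above a cut-off or among the top three wells of a plate; in these data no inactive exceeds 0.85.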
Tested on: primary human hepatic stellate cells (donor 1)
Experiment: scaled lipid accumulation score (0 = DMSO-like, 1 = nortriptyline-like); higher = stronger HSC inactivation (lipid re-accumulation), active = hit call of the paper
Conditions: 48 h
Experimental: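 Primary lipid accumulation screen in primary human hepatic stellate cell myofibroblasts (donor 1, passage 8) in 384-well plates. 100 nL of library compound was pin-transferred into 30 µL medium in duplicate, and cells were treated for 48 h. The 'Scaled' score combines distance from plate baseline, toxicity and reproducibility penalties, and is normalised to nortriptyline (positive) and DMSO (negative) controls on each plate. A hit is defined as scaled >0.85 or among the top 3 wells per plate.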

[1] = library stock concentration: 1 mM
[2] = library stock concentration: 10 mM

COC(=O)[C@@]1(O)C[C@H]2O[C@]1(C)n1c3ccccc3c3c4c(c5c6ccccc6n2c5c31)C(=O)NC4
scaled lipid accumulation score (library stock concentration: 1.1 mM): 0.142

CN[C@@H]1C[C@H]2O[C@@](C)([C@@H]1OC)n1c3ccccc3c3c4c(c5c6ccccc6n2c5c31)C(=O)NC4 [Staurosporine]
scaled lipid accumulation score [1]: 0.546 (active)

CN[C@@H]1C[C@H]2O[C@@](C)([C@@H]1OC)n1c3ccccc3c3c4c(c5c6ccccc6n2c5c31)C(=O)NC4 [staurosporine]
scaled lipid accumulation score (library stock concentration: 10.7 mM): 0.643

COC(=O)N1CCN(C(=O)Cc2ccc(Cl)c(Cl)c2)C(CN2CCCC2)C1.O=C(O)/C=C/C(=O)O (stereo not given)
scaled lipid accumulation score [2]: 0.902 (active)

O=C(Cc1ccc(Cl)c(Cl)c1)N1CCCCC1CN1CCCC1 (stereo not given)
scaled lipid accumulation score [2]: 0.581 and 0.566

COC(=O)N1CCN(C(=O)Cc2ccc(Cl)c(Cl)c2)C(CN2CCCC2)C1 (stereo not given)
scaled lipid accumulation score [2]: 0.05

CO[C@H]1CC=C2CCN3CCC4=C(CC(=O)OC4)[C@]23C1 [Dihydro-beta-erythroidine hydrobromide]
scaled lipid accumulation score [2]: ≤ -0.07

COc1ccc2c(c1OC)C(=O)OC2C1c2cc3c(cc2CCN1C)OCO3 (single isomer, unassigned; (+)) [(+)-Hydrastine]
scaled lipid accumulation score [2]: ≤ -0.07

CCCCC/C=C\C/C=C\C/C=C\C/C=C\CCCC(=O)Nc1cccc([N+](=O)[O-])c1 [Arachidonoyl m-Nitroaniline]
scaled lipid accumulation score [1]: ≤ 0

CN(C)C(=O)C(CCN1CCC(O)(c2ccc(Cl)cc2)CC1)(c1ccccc1)c1ccccc1.Cl [Loperamide hydrochloride]
scaled lipid accumulation score [2]: 1.46 (active)

CCOC(=O)C1(c2ccccc2)CCN(CCC(C#N)(c2ccccc2)c2ccccc2)CC1
scaled lipid accumulation score [2]: ≤ 0

CN(C)C(=O)C(CCN1CCC(O)(c2ccc(Cl)cc2)CC1)(c1ccccc1)c1ccccc1.Cl
scaled lipid accumulation score (library stock concentration: 9.7 mM): 1.02 (active)

O=C(N[C@H]1CN2CCC1CC2)c1cc2ccoc2cn1
scaled lipid accumulation score [2]: ≤ -0.055

Cl[C@H]1[C@H](Cl)[C@@H](Cl)[C@@H](Cl)[C@H](Cl)[C@H]1Cl [Lindane]
scaled lipid accumulation score (library stock concentration: 6.9 mM): ≤ -0.001
scaled lipid accumulation score [2]: ≤ 0

OC[C@@H](O)[C@H]1O[C@@H]2O[C@H](C(Cl)(Cl)Cl)O[C@@H]2[C@H]1O
scaled lipid accumulation score [2]: ≤ 0

CN(C)NC(=O)CCC(=O)O [Daminozide]
scaled lipid accumulation score (library stock concentration: 80 uM): ≤ 0
scaled lipid accumulation score (library stock concentration: 400 uM): ≤ 0
scaled lipid accumulation score (library stock concentration: 2 mM): ≤ 0
scaled lipid accumulation score [2]: ≤ 0

CC[C@@H](C(=O)[C@@H](C)[C@@H](O)[C@H](C)[C@@H]1O[C@@H]([C@@H](CC)C(=O)O)CC[C@@H]1C)[C@H]1O[C@]2(C=C[C@@H](O)[C@]3(CC[C@@](C)([C@H]4CC[C@](O)(CC)[C@H](C)O4)O3)O2)[C@H](C)C[C@@H]1C [Salinomycin, sodium]
scaled lipid accumulation score [2]: 0.422

Clc1ccc(C2=CCCC3CCC2N3)cn1 (stereo not given) [UB 165 fumarate]
scaled lipid accumulation score [2]: 0.039

NC1=NC(=O)C(c2ccccc2)O1 (stereo not given) [Pemoline]
scaled lipid accumulation score [2]: ≤ 0

C=C(C)[C@@H]1[C@H]2OC(=O)[C@@H]1[C@]1(O)C[C@H]3OC34C(=O)O[C@H]2[C@@]41C.CC(C)(O)[C@@H]1[C@H]2OC(=O)[C@@H]1[C@]1(O)C[C@H]3OC34C(=O)O[C@H]2[C@@]41C (stereo not given in full) [Picrotoxin]
scaled lipid accumulation score [2]: ≤ -0.055

O=C1C=C2C(=CCOC2O)O1 (stereo not given) [Patulin]
scaled lipid accumulation score [2]: 1.21 (active)

C[C@H](N)Cn1ccc2cc(F)c(Cl)cc21.O=C(O)/C=C/C(=O)O [Ro 60-0175 fumarate]
scaled lipid accumulation score [2]: 0.953 (active)

O=C[C@H](Cl)[C@@H](O)[C@H](O)[C@H](O)CO [2-Chloro-2-deoxy-D-glucose]
scaled lipid accumulation score [2]: ≤ -0.07

CCN1C[C@]2(COC)CC[C@H](O)[C@]34C1[C@@](O)([C@@H](OC)[C@H]23)[C@@]1(O)C[C@H](OC)[C@H]2C[C@@H]4[C@@H]1[C@H]2OC [Delsoline]
scaled lipid accumulation score: ≤ 0

CN(N=O)c1ccc(O)c(O)c1 [Me-3,4-dephostatin]
scaled lipid accumulation score [2]: ≤ -0.055

Br.Br.N=C(NCc1ccc(Cl)cc1)SCCCc1c[nH]cn1 [Clobenpropit dihydrobromide]
scaled lipid accumulation score [2]: 1.53 (active)

N=C(NCc1ccc(Cl)cc1)SCCCc1c[nH]cn1 [Clobenpropit]
scaled lipid accumulation score [2]: 0.903 (active)

Clc1ccc(C2CC3CCC2N3)cn1 (stereo not given)
scaled lipid accumulation score (library stock concentration: 24 mM): ≤ -0.012

C1=C2CCCN[C@H]2[C@@H]2C[C@H]1[C@H]1CCCCN1C2 [Aloperine]
scaled lipid accumulation score (library stock concentration: 3.33 mM): 0.028
scaled lipid accumulation score [2]: 0.068

COc1cc(C=Cc2ccc(OC)c(O)c2)cc(OC)c1
scaled lipid accumulation score [1]: 0.176

Clc1ccc(N2CC3CCC(C2)N3)nn1
scaled lipid accumulation score [2]: ≤ -0.07

C[N+]1(C)[C@@H]2CC(OC(=O)[C@H](CO)c3ccccc3)C[C@H]1[C@@H]1O[C@@H]12 (single isomer, unassigned; (-)) [(-)-Scopolamine methyl nitrate]
scaled lipid accumulation score [2]: ≤ 0

CC(=O)O[C@H]1CC[C@@]2(C)C(=CC[C@@H]3[C@@H]2CC[C@]2(C)C(=O)CC[C@@H]32)C1 [Prasterone acetate]
scaled lipid accumulation score [2]: 0.103

CCN(CC)CCO[C@H]1CC[C@@]2(C)C(=CC[C@@H]3[C@@H]2CC[C@]2(C)C(=O)CC[C@@H]32)C1.Cl
scaled lipid accumulation score [2]: 1.39 (active)

CCN(CC)CCO[C@H]1CC[C@@]2(C)C(=CC[C@@H]3[C@@H]2CC[C@]2(C)C(=O)CC[C@@H]32)C1
scaled lipid accumulation score [1]: 0.116

CC(=O)O[C@H]1CC[C@@]2(C)C(=CC[C@@H]3[C@@H]2CC[C@]2(C)C(=O)CC[C@@H]32)C1 [Dehydroisoandosterone 3-acetate]
scaled lipid accumulation score: ≤ 0

CC(C)NC(C)Cc1ccc(I)cc1 (stereo not given) [Iofetamine hydrochloride]
scaled lipid accumulation score [2]: 0.757

COP(=S)(OC)Oc1ccc(SC)c(C)c1
scaled lipid accumulation score [2]: ≤ 0

CO[C@H](C)[C@](O)(C(=O)OCC1=CCN2CC[C@H](O)[C@@H]12)C(C)C [Heliotrine]
scaled lipid accumulation score: ≤ 0

CO/C1=C\C(C)=C\[C@@H](C)[C@@H](O)[C@@H](C)C/C(C)=C/C=C/[C@H](OC)[C@@H]([C@@H](C)[C@@H](O)[C@H](C)[C@@]2(O)C[C@@H](O)[C@H](C)[C@@H](C(C)C)O2)OC1=O [Bafilomycin A1]
scaled lipid accumulation score (library stock concentration: 800 uM): 1.08 (active)
